Results: PMC13494018

Biological target: VTCN1, Q7Z7D3
Sequence (Q7Z7D3 whole entry): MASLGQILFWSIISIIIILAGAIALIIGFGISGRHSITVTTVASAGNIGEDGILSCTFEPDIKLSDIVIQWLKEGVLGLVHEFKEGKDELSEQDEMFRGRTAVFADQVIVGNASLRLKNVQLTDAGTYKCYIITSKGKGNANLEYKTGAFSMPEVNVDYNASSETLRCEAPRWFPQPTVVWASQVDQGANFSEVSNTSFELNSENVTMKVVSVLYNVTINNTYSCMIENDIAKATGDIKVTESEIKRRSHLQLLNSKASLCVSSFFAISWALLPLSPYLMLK

B1: design_599_7ce25d4d-e004-4b84-a16f-baf856d943ab_2019_dldesign_0_cycle1_af2pred (protein)
chain: GEELREKLLKEAEEAVKAAAADVPEMKDRLLAQMEKAKAAPLSKAPTELARLGSLLMAAAFATGSKTAEEAAEIAADAALKLK
binding in a display sort: not found (inactive)

B2: design_599_7ce25d4d-e004-4b84-a16f-baf856d943ab_1942_dldesign_0_cycle1_af2pred (protein)
chain: KEEIKKIAEEAIEKAENAKTKEQAAEAAKLAAEALKKVGAEKAAKRAEEVAKKAKEGSDSEVPELSKETLILAEQVLFAV
binding in a display sort: not found (inactive)

B3: design_600_24101276-ad9d-4944-b73e-53bb160363ad_1218_dldesign_0_cycle1_af2pred (protein)
chain: DEEKKKKAAEALDKAAELAKKAAEDEKYLPEALKALKETAKLAGEALGAEAAHAILEARAVVKAKGKEGAKEAAEVLEELRKKVR
binding in a display sort: not found (inactive)

B4: design_600_24101276-ad9d-4944-b73e-53bb160363ad_105_dldesign_0_cycle1_af2pred (protein)
chain: GEEEEKKKKAVEKAKKALEQTKKAADKGTALDPSAKPEFDKIVKEAEKELKKAEEGDAETAKKAAKEAIEEAHKAYELRAEVEAKAIR
binding in a display sort: not found (inactive)

B5: design_600_24101276-ad9d-4944-b73e-53bb160363ad_769_dldesign_0_cycle1_af2pred (protein)
chain: NEELIKFKAKAYSTAYSTAHTVAAAEKIAKTGTPEEAAKAKAAAAKALARLKEVGKEAKKKGPEYAKAFEEAAKEGEKVLKELLA
binding in a display sort: not found (inactive)

B6: design_600_24101276-ad9d-4944-b73e-53bb160363ad_768_dldesign_0_cycle1_af2pred (protein)
chain: AEDLKKAIEKIKKEVGEEAAKLVGEALKAKQAAADDPSLAETQLKKVEELEKEAKKLDPKAAKLVSKIKKVVKRMVEN
binding in a display sort: not found (inactive)

B7: design_600_24101276-ad9d-4944-b73e-53bb160363ad_1126_dldesign_0_cycle1_af2pred (protein)
chain: SEEAKKLLEELKKAAEEAIAKAKELEKEDPAKAAEYAKKALKELRAKGKEIAELDPAFAPEAGAEVQKVQEYRAEAEAKALRKK
binding in a display sort: not found (inactive)

B8: design_600_24101276-ad9d-4944-b73e-53bb160363ad_146_dldesign_0_cycle1_af2pred (protein)
chain: SKIYKLYGELTVEILKEKAEEAVELAKEGKAEEAKKYLKEAYERAKARAERLKEIDPEAGKEALKAVEKTYKEYEKELEKAIKEN
binding in a display sort: not found (inactive)

B9: design_600_24101276-ad9d-4944-b73e-53bb160363ad_1404_dldesign_0_cycle1_af2pred (protein)
chain: SLKEEIKNKEKSGKNNVEAAKMAAEEGDITFAKSAIAAAKKAIEQLKELAKKATPEVAKEGKEAAEKLEKEREEAEKLLKKKEA
binding in a display sort: not found (inactive)

B10: design_600_24101276-ad9d-4944-b73e-53bb160363ad_124_dldesign_0_cycle1_af2pred (protein)
chain: NEMKKKAEELQKKARKLREVVKKGPKDAAEAKKAAEEAKKVAEEAEKAIEEDPSADPKTIAKLQRAAFSAEAAAKQLEKWL
binding in a display sort: not found (inactive)

B11: design_600_24101276-ad9d-4944-b73e-53bb160363ad_1344_dldesign_0_cycle1_af2pred (protein)
chain: SFKKEAAIESSKELLDQAVAAAKADPARATEIAKTGLKKATERAKKAGEEAYKTVKEYGEKLLAEVEAAAKAAA
binding in a display sort: not found (inactive)

B12: design_600_24101276-ad9d-4944-b73e-53bb160363ad_1035_dldesign_0_cycle1_af2pred (protein)
chain: EKLEEAEKERDKAVDKLAALVAKALGPEAGAKARAAAKKGLAALKAVVAEAAKTSGLTAELAKALHEVYQATAEAELLKKK
binding in a display sort: binds (active)

B13: design_600_24101276-ad9d-4944-b73e-53bb160363ad_1497_dldesign_0_cycle1_af2pred (protein)
chain: DEAHKRAKALYEEDRALQKELRKKAKEAKEMAKEFADDPVWKAKAEEASKLNLQALFDPENKETREKGEKTYEEVYKKYKELKKKK
binding in a display sort: not found (inactive)

B14: design_599_7ce25d4d-e004-4b84-a16f-baf856d943ab_2004_dldesign_0_cycle1_af2pred (protein)
chain: DARKKAAELFKEAGKLATEAAKASPEEGKKLAEEAVAKVKEAAKVLGRERIGENFIKQIVAGRKSREIAGYQLEARADAIAA
binding in a display sort: not found (inactive)

B15: design_600_24101276-ad9d-4944-b73e-53bb160363ad_1735_dldesign_0_cycle1_af2pred (protein)
chain: SEEEEKLREENRKIAEKERNAHVAKAAAKLVEKATPEEAVAILEKAAKAASDTEFFLALAKKVKAEGKKGVKEAVKALKKRAKEL
binding in a display sort: not found (inactive)

B16: design_599_7ce25d4d-e004-4b84-a16f-baf856d943ab_1823_dldesign_0_cycle1_af2pred (protein)
chain: NISEENKKLAAAEQAKFTAEAAIKKVKATTPEEAKKVAEEAIKRLEKLGKVGEEAAKVAKEEIAKLKATAEKVAA
binding in a display sort: not found (inactive)

B17: design_599_7ce25d4d-e004-4b84-a16f-baf856d943ab_2060_dldesign_0_cycle1_af2pred (protein)
chain: SSLDKKIAEEALKTAREGRKKVEELVKAGKYEEALALAKELREKMLKVYEELVKEGGTIEGIQAAFSAAMLMESAESYAKTKLEAAK
binding in a display sort: not found (inactive)

B18: design_599_7ce25d4d-e004-4b84-a16f-baf856d943ab_2014_dldesign_0_cycle1_af2pred (protein)
chain: AELKAKAAIARVEFQAENIIEAGKKNGKEAEKIVKAAEETVKKAKEEIEKDPERAWEIAEKYIRELQEKARELIEKA
binding in a display sort: not found (inactive)

B19: design_600_24101276-ad9d-4944-b73e-53bb160363ad_1044_dldesign_0_cycle1_af2pred (protein)
chain: MTPEERKALALKEQAEHTAKAGKKLGAKDPEAALKAAERLKKLAERAKKTGTEEGKEAAKLAEEYAKELEKLAKKAKE
binding in a display sort: not found (inactive)

B20: design_600_24101276-ad9d-4944-b73e-53bb160363ad_1238_dldesign_0_cycle1_af2pred (protein)
chain: AVKEQAKALAEAGLKADVETAKKYAAAAVLLAFDSSDTEDVKYAAELLKKAAKEATDPEKKEAFERAARVVERAAEDMRKAEER
binding in a display sort: not found (inactive)

B21: design_599_7ce25d4d-e004-4b84-a16f-baf856d943ab_1925_dldesign_0_cycle1_af2pred (protein)
chain: AQAVLDEAKKAADKAIALANQAIALAKTDLAAGKAKMEEALEELTEADYLADKAAKAGATEEAKKVRDKAKAAIDAARATIKAA
binding in a display sort: not found (inactive)

B22: design_600_24101276-ad9d-4944-b73e-53bb160363ad_1283_dldesign_0_cycle1_af2pred (protein)
chain: EEEKKEIAKKTEEYYKELLKVAKEVAAKDPSKKPELAKLTDEAAQYVAEAKAGLNPEEALEKVKKLLEEAKKIA
binding in a display sort: not found (inactive)

B23: design_599_7ce25d4d-e004-4b84-a16f-baf856d943ab_2233_dldesign_0_cycle1_af2pred (protein)
chain: SLVANIGQDIRSEAIAKAKLGGAEGAKEGAELAREAAVAFRKLGEASTPELKELAEKAAEIMERVSERLEEEAKRKAA
binding in a display sort: not found (inactive)

B24: design_599_7ce25d4d-e004-4b84-a16f-baf856d943ab_1912_dldesign_0_cycle1_af2pred (protein)
chain: MEKLKELLEKTKELAKKGVEYAKKGDEEKARKYMLEARKYAEEAKKLDPEAGKEAAKIIQEAYEEMAEARFEVN
binding in a display sort: not found (inactive)

B25: design_599_7ce25d4d-e004-4b84-a16f-baf856d943ab_2320_dldesign_0_cycle1_af2pred (protein)
chain: SVKSRAESAYVTAAARHAKEKAAADPAYAELYGKVLFGFYDTLDDPSAAEETYALDPELAPKLLEEMEKVGKAAADAELAK
binding in a display sort: not found (inactive)

B26: design_599_7ce25d4d-e004-4b84-a16f-baf856d943ab_2071_dldesign_0_cycle1_af2pred (protein)
chain: GKAKEIAKKGAEELGKALGEEAKVDADIAAEQAEMQPTPELMAEAFKRGAKRIGEKTGKLEKAEEVAKKTVKAIKE
binding in a display sort: not found (inactive)

B27: design_600_24101276-ad9d-4944-b73e-53bb160363ad_1440_dldesign_0_cycle1_af2pred (protein)
chain: SEKVKKDSEAIRKLVKAVKEAGKAAKAAAKAAPEVAAVAEAAQKASAQLVFEALDEENIEEAAKKAEEAIKAAAEAVKAAAKAAK
binding in a display sort: not found (inactive)

B28: design_600_24101276-ad9d-4944-b73e-53bb160363ad_953_dldesign_0_cycle1_af2pred (protein)
chain: DAKKAAADALVATAAAEDPSLKPLAQEVADKAIASEDGLKAAKEGMTALAKKYPEYAKAFAAAMQAFYETYNEAEFKKKKA
binding in a display sort: not found (inactive)

B29: design_600_24101276-ad9d-4944-b73e-53bb160363ad_551_dldesign_0_cycle1_af2pred (protein)
chain: GSSAANALADAQRKALKELQAVGKEAEKVSPEAAKKAAEYRDKLLDGETVEEVEAVKEEGLKEVTAMIEKAKAA
binding in a display sort: not found (inactive)

B30: design_600_24101276-ad9d-4944-b73e-53bb160363ad_984_dldesign_0_cycle1_af2pred (protein)
chain: AKEEDLKKAEEELKKFAEEAAKELKEAGAKKQDIESTKEYGEHRAEAVVTTSKKKGLSPEELKKLVKEAKERIKKYKENKL
binding in a display sort: not found (inactive)

B31: design_600_24101276-ad9d-4944-b73e-53bb160363ad_591_dldesign_0_cycle1_af2pred (protein)
chain: AEAEYKKAKELLKKAKEALKKNPEEALKLAKEAVEAAKKAAEADPSLAPELGKYAQEALQIISEARFKIS
binding in a display sort: not found (inactive)

B32: design_600_24101276-ad9d-4944-b73e-53bb160363ad_413_dldesign_0_cycle1_af2pred (protein)
chain: ITPEEAKKLMENIAEAAKDMATWNPAAAETIAKSATKRMESIGKKAGIEEEAKKYSEEVKKFAKEVKEKS
binding in a display sort: not found (inactive)

B33: design_600_24101276-ad9d-4944-b73e-53bb160363ad_894_dldesign_0_cycle1_af2pred (protein)
chain: MTVEEYLKQAKEAGEEAIKILKETAKKDPSSKDVADMLIKAVETTLKEGSEKAKKEGAEKAKQLLEKMKLGLRTAKRLLENVERSE
binding in a display sort: not found (inactive)

B34: design_600_24101276-ad9d-4944-b73e-53bb160363ad_1688_dldesign_0_cycle1_af2pred (protein)
chain: GLKEEGKKKIKEIKELAKKALENPEKAEEYVKKARELAKEVAEKLPELGKEAAEAAQEALENRAEGKAKLAREK
binding in a display sort: not found (inactive)

B35: design_600_24101276-ad9d-4944-b73e-53bb160363ad_1012_dldesign_0_cycle1_af2pred (protein)
chain: VEELVKKAAEKKEKAVELIDEGKLEEAEKEAEELKKLAEEIKKKDPKLGEEALKGARALKRLIKEAKEAEEK
binding in a display sort: not found (inactive)

B36: design_600_24101276-ad9d-4944-b73e-53bb160363ad_358_dldesign_0_cycle1_af2pred (protein)
chain: DALAAGIVAAMREDPARGAAAARNAALQYEDDPAAYEAVKAAALAAAAADPAVAAALAAAFDAAAKEVSA
binding in a display sort: not found (inactive)

B37: design_600_24101276-ad9d-4944-b73e-53bb160363ad_1181_dldesign_0_cycle1_af2pred (protein)
chain: AAEEEIKKAITEAKDAALDSAYIAAKDPSKAAEAEAAYNAALGKLEEALKVLDEETRKKAIQSVKNIRDSTYEASKKSLKS
binding in a display sort: not found (inactive)

B38: design_599_7ce25d4d-e004-4b84-a16f-baf856d943ab_1969_dldesign_0_cycle1_af2pred (protein)
chain: MKVEEEVKKTKKVAEEAIKRAEEERKKASPELKEETEEVIKKAKEYMEKAEKAVKEGDYEKAKEYAKKMATYASELIALVNAIKH
binding in a display sort: not found (inactive)
